According to PubChem BioAssay AID1159580 (chemical genetic matrix, 2015):
About 2,000 (36%) of roughly 5,500 compounds were called active. Inconclusive results (about 18%) are left out. No stated cut-off is given here; in the data, active means normalized growth mostly below about 0.91 (no sharp cut-off); inconclusive means no clear call, values can overlap the other calls; inactive means mostly above about 0.92. The list shows a part of the results.

Experiment: chemical genetic growth profiling, strain panel (AID 1159580);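 further: tested at 20 µM; growth read once vehicle control cultures reached saturation at 30 °C; 1 = growth at the plate median or of vehicle wells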
Conditions: growth OD
[1] = S. cerevisiae deletion strains, locus YDL101C, strain DUN1, stronger effect = lower value
[2] = S. cerevisiae deletion strains, locus YHR030C, strain SLT2, stronger effect = lower value
[3] = S. cerevisiae deletion strains, locus YAL013W, strain DEP1, stronger effect = lower value
[4] = S. cerevisiae deletion strains, locus YDR150W, strain NUM1, stronger effect = lower value
[5] = S. cerevisiae deletion strains, locus YJR075W, strain HOC1, stronger effect = lower value
[6] = S. cerevisiae deletion strains, locus YPL055C, strain LGE1, stronger effect = lower value

Measured: normalized growth

Cc1ccc2nc(-c3ccc([N+](=O)[O-])o3)oc(=O)c2c1
inactive: S. cerevisiae deletion strains, strain NNK1, stronger effect = lower value 0.93
active: S. cerevisiae deletion strains, locus YAR019C, strain CDC15, stronger effect = lower value 0.0888 | S. cerevisiae deletion strains, locus YBL105C, strain PKC1, stronger effect = lower value 0.0913 | S. cerevisiae deletion strains, locus YBR135W, strain CKS1, stronger effect = lower value 0.193 | S. cerevisiae deletion strains, locus YBR136W, strain MEC1, stronger effect = lower value 0.181 | S. cerevisiae deletion strains, locus YBR160W, strain CDC28, stronger effect = lower value 0.231 | S. cerevisiae deletion strains, locus YDL017W, strain CDC7, stronger effect = lower value 0.259 | S. cerevisiae deletion strains, locus YDL028C, strain MPS1, stronger effect = lower value 0.595 | [1] 0.162 | S. cerevisiae deletion strains, locus YDL214C, strain PRR2, stronger effect = lower value 0.1 | S. cerevisiae deletion strains, locus YDR226W, strain ADK1, stronger effect = lower value 0.361 | S. cerevisiae deletion strains, locus YDR477W, strain SNF1, stronger effect = lower value 0.0976 | S. cerevisiae deletion strains, locus YER123W, strain YCK3, stronger effect = lower value 0.14 | S. cerevisiae deletion strains, locus YER133W, strain GLC7, stronger effect = lower value 0.116 | S. cerevisiae deletion strains, locus YFL009W, strain cdc4, stronger effect = lower value 0.37 | S. cerevisiae deletion strains, locus YFL029C, strain CAK1, stronger effect = lower value 0.124 | S. cerevisiae deletion strains, locus YFR019W, strain FAB1, stronger effect = lower value 0.112 | S. cerevisiae deletion strains, locus YFR028C, strain CDC14, stronger effect = lower value 0.149 | S. cerevisiae deletion strains, locus YGR040W, strain KSS1, stronger effect = lower value 0.109 | S. cerevisiae deletion strains, locus YGR052W, strain FMP48, stronger effect = lower value 0.112 | S. cerevisiae deletion strains, locus YGR092W, strain DBF2, stronger effect = lower value 0.108 | [2] 0.141 | S. cerevisiae deletion strains, locus YHR079C, strain IRE1, stronger effect = lower value 0.139 | S. cerevisiae deletion strains, locus YHR082C, strain KSP1, stronger effect = lower value 0.131 | S. cerevisiae deletion strains, locus YHR205W, strain SCH9, stronger effect = lower value 0.00195 | S. cerevisiae deletion strains, locus YIL147C, strain SLN1, stronger effect = lower value 0.52 | S. cerevisiae deletion strains, locus YJL095W, strain BCK1, stronger effect = lower value 0.121 | S. cerevisiae deletion strains, locus YJL157C, strain FAR1, stronger effect = lower value 0.0957 | S. cerevisiae deletion strains, locus YJR016C, strain ILV3, stronger effect = lower value 0.376 | S. cerevisiae deletion strains, locus YJR066W, strain TOR1 (second series), stronger effect = lower value 0.103 | S. cerevisiae deletion strains, locus YJR066W, strain TOR1, stronger effect = lower value 0.121 | S. cerevisiae deletion strains, locus YKL048C, strain ELM1, stronger effect = lower value 0.119 | S. cerevisiae deletion strains, locus YKL067W, strain YNK1, stronger effect = lower value 0.138 | S. cerevisiae deletion strains, locus YKL101W, strain HSL1, stronger effect = lower value 0.107 | S. cerevisiae deletion strains, locus YKL193C, strain SDS22, stronger effect = lower value 0.142 | S. cerevisiae deletion strains, locus YKL203C, strain TOR2, stronger effect = lower value 0.101 | S. cerevisiae deletion strains, locus YLR113W, strain HOG1, stronger effect = lower value 0.157 | S. cerevisiae deletion strains, locus YLR133W, strain CKI1, stronger effect = lower value 0.0945 | S. cerevisiae deletion strains, locus YLR403W, strain SFP1, stronger effect = lower value 0.000914 | S. cerevisiae deletion strains, locus YML070W, strain DAK1, stronger effect = lower value 0.12 | S. cerevisiae deletion strains, locus YMR001C, strain CDC5, stronger effect = lower value 0.127 | S. cerevisiae deletion strains, locus YMR205C, strain PFK2 (second series), stronger effect = lower value 0.11 | S. cerevisiae deletion strains, locus YMR277W, strain FCP1, stronger effect = lower value 0.124 | S. cerevisiae deletion strains, locus YNL006W, strain LST8, stronger effect = lower value 0.0975 | S. cerevisiae deletion strains, locus YNL020C, strain ARK1, stronger effect = lower value 0.105 | S. cerevisiae deletion strains, locus YNL161W, strain CBK1, stronger effect = lower value 0.142 | S. cerevisiae deletion strains, locus YNL183C, strain NPR1, stronger effect = lower value 0.118 | S. cerevisiae deletion strains, locus YNL207W, strain RIO2, stronger effect = lower value 0.12 | S. cerevisiae deletion strains, locus YNL222W, strain SSU72, stronger effect = lower value 0.101 | S. cerevisiae deletion strains, locus YNL307C, strain MCK1 (second series), stronger effect = lower value 0.1 | S. cerevisiae deletion strains, locus YOL078W, strain AVO1, stronger effect = lower value 0.164 | S. cerevisiae deletion strains, locus YOL136C, strain PFK27, stronger effect = lower value 0.19 | S. cerevisiae deletion strains, locus YOR061W, strain CKA2, stronger effect = lower value 0.0958 | S. cerevisiae deletion strains, locus YOR119C, strain RIO1, stronger effect = lower value 0.123 | S. cerevisiae deletion strains, locus YOR231W, strain MKK1, stronger effect = lower value 0.127 | S. cerevisiae deletion strains, locus YOR329C, strain SCD5, stronger effect = lower value 0.0982 | S. cerevisiae deletion strains, locus YPL031C, strain PHO85, stronger effect = lower value 0.102 | S. cerevisiae deletion strains, locus YPL153C, strain RAD53, stronger effect = lower value 0.136 | S. cerevisiae deletion strains, locus YPL204W, strain HRR25, stronger effect = lower value 0.116 | S. cerevisiae deletion strains, locus YPL209C, strain IPL1, stronger effect = lower value 0.179 | S. cerevisiae deletion strains, locus YPL256C, strain CLN2, stronger effect = lower value 0.174 | S. cerevisiae deletion strains, locus YPR025C, strain CCL1, stronger effect = lower value 0.119 | S. cerevisiae deletion strains, locus YPR111W, strain DBF20, stronger effect = lower value 0.32 | S. cerevisiae deletion strains, strain TSCII, stronger effect = lower value 0.106

COc1cc2nc(-c3cccs3)oc(=O)c2cc1OC
inactive: [3] 0.984 | S. cerevisiae deletion strains, locus YBR229C, strain ROT2, stronger effect = lower value 0.984 | [1] 0.987 | [4] 0.908 | S. cerevisiae deletion strains, locus YEL061C, strain CIN8, stronger effect = lower value 0.981 | S. cerevisiae deletion strains, locus YGR078C, strain PAC10, stronger effect = lower value 0.987 | S. cerevisiae deletion strains, locus YGR229C, strain SMI1, stronger effect = lower value 1 | [2] 0.864 | S. cerevisiae deletion strains, locus YHR087W, strain rtc3, stronger effect = lower value 0.985 | S. cerevisiae deletion strains, locus YJL187C, strain SWE1, stronger effect = lower value 0.999 | S. cerevisiae deletion strains, locus YJR043C, strain POL32, stronger effect = lower value 0.978 | [5] 0.971 | S. cerevisiae deletion strains, locus YLR039C, strain RIC1, stronger effect = lower value 0.999 | S. cerevisiae deletion strains, locus YLR058C, strain SHM2 (second series), stronger effect = lower value 0.994 | S. cerevisiae deletion strains, locus YLR085C, strain ARP6, stronger effect = lower value 0.936 | S. cerevisiae deletion strains, locus YLR262C, strain YPT6, stronger effect = lower value 1.01 | S. cerevisiae deletion strains, locus YML094W, strain GIM5, stronger effect = lower value 0.978 | S. cerevisiae deletion strains, locus YMR219W, strain ESC1, stronger effect = lower value 0.994 | S. cerevisiae deletion strains, locus YMR263W, strain SAP30, stronger effect = lower value 0.9 | S. cerevisiae deletion strains, locus YMR307W, strain GAS1, stronger effect = lower value 0.945 | S. cerevisiae deletion strains, locus YNL153C, strain GIM3, stronger effect = lower value 0.971 | S. cerevisiae deletion strains, locus YNL298W, strain CLA4 (second series), stronger effect = lower value 0.993 | S. cerevisiae deletion strains, locus YNL322C, strain KRE1, stronger effect = lower value 0.984 | S. cerevisiae deletion strains, locus YNR030W, strain Alg12, stronger effect = lower value 0.983 | [6] 1.11 | S. cerevisiae deletion strains, locus YPL241C, strain CIN2, stronger effect = lower value 0.976 | S. cerevisiae deletion strains, locus YPR135W, strain CTF4, stronger effect = lower value 0.879 | S. cerevisiae strains, strain wild type, stronger effect = lower value 1

CC(=O)NCCc1c[nH]c2ccccc12
inactive: [3] 1 | S. cerevisiae deletion strains, locus YAL040C, strain CLN3, stronger effect = lower value 1.01 | S. cerevisiae deletion strains, locus YCL061C, strain MRC1 (second series), stronger effect = lower value 1 | [4] 1 | S. cerevisiae deletion strains, locus YER002W, strain NOP16, stronger effect = lower value 1 | [5] 1 | S. cerevisiae deletion strains, locus YNL175C, strain NOP13, stronger effect = lower value 1.01 | S. cerevisiae deletion strains, locus YNL197C, strain WHI3, stronger effect = lower value 1 | S. cerevisiae deletion strains, locus YNL224C, strain SQS1, stronger effect = lower value 1.01 | S. cerevisiae deletion strains, locus YOR083W, strain WHI5 (second series), stronger effect = lower value 1.02 | [6] 1
